# Measured values reported in publication PMC5540273 (PLoS ONE, 2017).
# Assays:
# Conditions in all cases: concentration: 1 μM,replicates: in singlicate; n = 1
# [1] = system: NEK11
# [2] = system: NEK1
# [3] = system: NEK2
# [4] = system: NEK3
# [5] = system: NEK4
# [6] = system: NEK5
# [7] = system: NEK6
# [8] = system: NEK7
# [9] = system: NEK9
# [10] = system: T1, NIK
# T1 construct: gene MAP3K14
# [11] = system: T2, NIM1
# T2 construct: gene MGC42105
# [12] = system: NLK
# [13] = system: T3, OSR1
# T3 construct: gene OXSR1
# [14] = system: PAK1
# [15] = system: PAK2
# [16] = system: PAK3
# [17] = system: PAK4
# [18] = system: PAK6
# [19] = system: PAK7
# [20] = system: T4, PCTK1
# T4 construct: gene CDK16
# 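Note: KINOMEscan kinase panel screen.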
SMILES,%Inh [1],%Inh [2],%Inh [3],%Inh [4],%Inh [5],%Inh [6],%Inh [7],%Inh [8],%Inh [9],%Inh [10],%Inh [11],%Inh [12],%Inh [13],%Inh [14],%Inh [15],%Inh [16],%Inh [17],%Inh [18],%Inh [19],%Inh [20]
Cc1occc1-c1nc(N)c(OC[C@@H](N)Cc2c[nH]c3ccccc23)cc1-c1cc2c(C)n[nH]c2cn1 [GSK1660450],0%,46%,6%,0%,0%,29%,0%,100%,67%,78%,74%,17%,13%,97.8%,86%,75%,0%,11%,9%,10%
C[C@@H]1CCN(C(=O)CC#N)C[C@@H]1N(C)c1ncnc2[nH]ccc12,0%,0%,19%,23%,0%,0%,0%,9%,0%,0%,7%,12%,0%,0%,0%,1%,0%,0%,0%,0%
CC(C)Nc1cc(-c2ccc3c(N)n[nH]c3c2)nc(N)n1 [GSK2221681],0%,0%,0%,1%,7%,4%,0%,0%,1%,0%,0%,0%,0%,34%,26%,0%,0%,0%,0%,0%
C[C@@H](Oc1cc(-c2cnn(C3CCNCC3)c2)cnc1N)c1c(Cl)ccc(F)c1Cl,0%,0%,0%,24%,20%,0%,14%,35%,26%,0%,8%,0%,36%,12%,9%,0%,12%,0%,0%,25%
NC(=O)c1cc(-c2ccccc2)cc2c(C3CCNCC3)c[nH]c12 [GSK301362],0%,0%,10%,7%,4%,12%,0%,3%,21%,0%,15%,28%,14%,30%,27%,38%,0%,0%,4%,9%
CC(C)N1C(=O)Cc2cc(Nc3ncc(C(F)(F)F)c(NCc4cccc(S(C)(=O)=O)c4)n3)ccc21,0%,0%,0%,37%,0%,1%,0%,12%,2%,0%,51%,0%,5%,8%,0%,19%,7%,6%,25%,0%
COc1ccc(C[C@@H](CN)NC(=O)c2cc(Br)c(-c3ccnc4[nH]ccc34)s2)cc1.Cl.Cl [GSK1389063],14%,0%,29%,22%,1%,19%,0%,0%,0%,37%,13%,0%,34%,78%,62%,93.9%,89%,89%,98.7%,16%
CCN(CC)CCOc1ccc(Nc2ncc3cc(-c4c(Cl)cccc4Cl)c(=O)n(C)c3n2)cc1 [SB-601273],98.5%,34%,99.5%,26%,0%,35%,44%,0%,20%,31%,96.4%,99.3%,16%,82%,17%,47%,53%,41%,–,0%
CN(C)CCOc1ccc(-c2cc(-c3c[nH]nc3-c3ccccn3)ccn2)cc1 [GW835314],25%,0%,3%,33%,0%,0%,10%,8%,11%,44%,10%,0%,0%,0%,0%,24%,0%,90%,4%,3%
O=C(NCCCN1CCOC1=O)c1cnc(NCc2cc(Cl)ccc2Cl)nc1NC1CCCC1,0%,0%,7%,31%,0%,0%,7%,22%,0%,16%,2%,17%,0%,9%,17%,0%,18%,16%,2%,0%
O=C(NCCNc1ccnc(NCc2ccc(F)cc2)n1)c1cc2ccccc2s1 [GSK1379944],0%,0%,4%,11%,19%,85%,0%,0%,0%,0%,0%,88%,11%,15%,20%,0%,0%,57%,0%,8%
Cc1cc2cn[nH]c2cc1-c1cccc2c(N)c(C(N)=O)nnc12,27%,0%,12%,33%,18%,2%,17%,0%,15%,40%,27%,0%,48%,24%,10%,85%,16%,12%,0%,26%
C[C@H]1Oc2cc(cnc2N)-c2c(nn(C)c2C#N)CN(C)C(=O)c2ccc(F)cc21,0%,0%,22%,29%,0%,0%,0%,28%,3%,3%,0%,5%,0%,8%,9%,36%,14%,2%,11%,0%
C=CC(=O)Nc1cc2c(Nc3ccc(F)c(Cl)c3)ncnc2cc1OCCCN1CCOCC1 [GW781483],0%,0%,0%,18%,0%,3%,0%,11%,22%,6%,36%,0%,0%,0%,14%,0%,15%,0%,0%,1%
Cc1ccc(-n2nc(C(C)(C)C)cc2NC(=O)Nc2ccc(OCCN3CCOCC3)c3ccccc23)cc1 [GW839464],0%,2%,0%,9%,0%,21%,0%,0%,0%,0%,0%,–,0%,0%,0%,35%,10%,12%,0%,0%
Cl.Oc1cc(-c2nc(-c3ccccc3)[nH]c2-c2ccncc2)ccc1Cl [SB-386023],18%,0%,0%,0%,10%,0%,28%,14%,0%,1%,0%,90%,8%,0%,20%,0%,0%,5%,1%,0%
CN(C)CC(O)COc1ccc(Nc2nccc(-c3cnn4nc(N5CCOCC5)ccc34)n2)cc1 (stereo not drawn) [GW767488],47%,44%,14%,96.1%,37%,0%,64%,86%,55%,0%,51%,11%,54%,17%,34%,4%,25%,30%,9%,97.6%
Cc1n[nH]c2ccc(-c3cc(OC[C@@H](N)Cc4ccccc4)cnc3-c3ccoc3)cc12.O=C(O)C(F)(F)F.O=C(O)C(F)(F)F [GSK507358],0%,1%,0%,0%,0%,0%,0%,11%,30%,87%,20%,3%,12%,88%,40%,27%,0%,3%,56%,4%
Cc1cc(C(=O)Nc2ccc(Oc3ccc4nc(NC(=O)C5CC5)cn4n3)cc2)nn1-c1ccccc1,0%,1%,10%,0%,0%,0%,10%,0%,0%,0%,0%,2%,0%,0%,0%,3%,0%,15%,0%,0%
